Consider 90 compounds from PubChem BioAssay AID1259422 (The Scripps Research Institute Molecular Screening Center, 2018).

By inhibition is commonly meant the change of the read-out against control, counted positive when it falls.

SMILES strings stand for the structures. Several values for one entry are separate records, joined by “and”; a condition that tells them apart may be missing. Equal values may be shown once. About 9,300 (1.5%) of roughly 640,000 compounds were called active. No stated cut-off is given here; in the data, active means inhibition above about 32%; inactive means the rest. This excerpt belongs to a sample that is enriched for actives.

A short description of this test: TEAD-YAP interaction inhibition, primary screen, TEAD-YAP interaction inhibitor project, luminescence, HEK-TIYL cells (AID 1259422).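 Further: 0% = median of test compound wells and 100% = reference inhibitor wells.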 Particulars: TEAD-Gal4/YAP UAS-luciferase luminescence, at 9.12 µM, hits give high values.
For the compound `COc1ccccc1CN(Cc1cc2cccc(C)c2n2nnnc12)C(=O)C1CC1`, the inhibition is 6.49% (inactive).

In the case of `CN(C)c1ccc(NC(=O)CSc2nc3cc4c(cc3cc2C#N)OCCO4)cc1`, the inhibition is 66.1% (active). As for `CC(C)[C@@H](CO)Nc1ccc2ncc(-c3ccc(C#N)cc3)n2n1`, the inhibition was 29.7% (inactive). The value for `Cc1nc(NC(=O)CSc2nnc(-c3ccccc3)n2C)sc1C` was 9.15% (inactive); that for `CCOc1cc(C#N)ccc1OCC(=O)Nc1ccc(C)cc1C` was 15.8% (inactive). The value for `CCCC(=O)Nc1ccccc1NC(=O)Cc1ccccc1` was -1.49% (inactive). With `CCOC(=CNc1ccc2nsnc2c1)OCC`, the inhibition was -2.05% (inactive).

Turning to `Cc1[nH]c2ccccc2c1/C=N/NC(=O)/C(=C/c1ccccc1O)NC(=O)c1ccccc1`, the inhibition is 83% (active). The value for `CCN1CCN(C2=C(Cl)C(=O)N(c3cccc(C(=O)OC)c3)C2=O)CC1` was 23.4% (inactive).

With `COC(=O)COc1ccc(/C=C2/NC(=O)N(c3ccccc3)C2=O)cc1OC`, the inhibition is 11.3% (inactive).

Regarding `O=C(COc1ccc(Cl)c(Cl)c1)NC(Cc1ccccc1)C(=O)O` (stereo not given), the inhibition was 9.8% (inactive). Turning to `O=C(Cc1cccc(Cl)c1)NCC1CCC2(CCN(C(=O)C3CC3)CC2)O1` (stereo not given), the inhibition is -0.11% (inactive).

On to `Cc1nn2c(NCc3ccncc3)c3c(nc2c1-c1ccccc1)CCC3`, for which the inhibition was -22.7% (inactive). The value for `Brc1ccc(N=c2oc3ccccc3cc2-c2nc3ccccc3[nH]2)cc1` was -86.1% (inactive). The same measure for `N#CC(C#N)=C1SCC(=O)N1c1ccc(F)cc1`: -0.92% (inactive); for `COc1ccc(C)cc1S(=O)(=O)N1CCN(C)CC1`: 13.6% (inactive). Take `CCc1ccc(CC(=O)N2CC(=O)Nc3ccccc32)cc1`: the inhibition is 49.8% (active). The value for `O=C(NC1CC1)c1ccc(-c2nc3ccc(C(=O)NC4CCN(Cc5ccccc5)CC4)cc3s2)cc1` was -0.23% (inactive). For the compound `FC(F)(F)c1cccc(N2CCN(CCN3CCOCC3)CC2)c1`, the inhibition is -6.06% (inactive). Take `Cc1ccc(NC(=O)c2cc(S(=O)(=O)N3CCN(c4cccc(Cl)c4)CC3)ccc2F)cc1F`: the inhibition was -4.95% (inactive). For the compound `COc1cccc(C(=O)/C=C\Nc2ccc(S(=O)(=O)Nc3nc(C)cc(C)n3)cc2)c1`, the inhibition is -30.1% (inactive) and -6.6% (inactive). Take `O=C(NC1CCCc2ccccc21)c1ccc2nccnc2c1` (stereo not given): the inhibition is -5.54% (inactive). The same measure for `O=C(NCCOc1ccccc1)c1cnc(N2CCN(c3ccccn3)CC2)s1`: -4.73% (inactive). The value for `CCOc1ccc(C(=O)CCC(=O)OCC(=O)c2ccc3c(c2)OCCO3)cc1` was 5.42% (inactive); that for `CCc1ccccc1N(CC(=O)Nc1cc(Cl)ccc1C)S(C)(=O)=O` was 1.56% (inactive); that for `CCCc1c(C(=O)N[C@H]2C[C@H]3C(=O)N[C@@H](CSCc4ccccc4)C(=O)N3C2)cnn1-c1ccccc1` was 2.64% (inactive). On to `CCc1ccc(-c2nc3cc(NC(=O)c4ccc(Cl)cc4)ccc3o2)cc1`, for which the inhibition was 7.97% (inactive).

For the compound `CC1=CCC(C(=O)O)C(C(=O)Nc2nc3ccc(C)cc3s2)C1` (stereo not given), the inhibition is -1.36% (inactive).

Turning to `Cc1cc(/C=C2\C(=N)N3N=C(S(C)(=O)=O)SC3=NC2=O)c(C)n1-c1ccc(F)cc1`, the inhibition is 4.07% (inactive). In the case of `COc1cccc(C2(NC(=O)CN3C(=O)NC4C3N(C)C(=O)N4C)CCCC2)c1` (stereo not given), the inhibition was 4.87% (inactive). The value for `CCNS(=O)(=O)c1ccc(NC(=O)CCOCC)cc1` was 9.16% (inactive); that for `CC/C(=N/Nc1nnc2c(n1)[nH]c1ccccc12)c1ccccc1` was 0.16% (inactive); that for `CC(=O)Nc1ccc2nc3c(cc2c1)[nH]c1ccccc13` was 32.4% (active). The same measure for `Cc1cc(C(=O)COC(=O)c2cc(Cl)cc(Cl)c2N)c(C)n1CC1CCCO1` (stereo not given): 7.73% (inactive); for `COc1ccc(C(=O)Nc2ccc3nc(N4CCCCC4)cc(C)c3c2)cc1OC`: -0.5% (inactive).

For the compound `O=C(O)CCCCCN1C(=O)/C(=C/c2ccc3c(c2)OCO3)SC1=S`, the inhibition was 43.9% (active). The same measure for `O=C1CCCN1CCCNc1nc(Nc2ccc(-n3ccnc3)cc2)nc2c1ncn2CCN1CCCC1=O`: 4.85% (inactive); for `COc1ccc(-c2nnc(SCC(=O)N(C)C)n2C)cc1`: 2.69% (inactive). The same measure for `CCOc1cc(-c2nc3sc4c(c3c(=O)[nH]2)CCCC4)cc(Br)c1OCc1ccccc1F`: -1.86% (inactive); for `COc1cc(NC(=O)c2sc3[nH]c(=O)c(C(=O)O)cc3c2N)c(OC)cc1Cl`: -5.84% (inactive).

In the case of `CC(C)n1cnc2c(NC3CCN(Cc4ccccc4)CC3)nc(Nc3ccc(N4CCOCC4)cc3)nc21`, the inhibition is 55.8% (active). The same measure for `OC1CCN(c2ccnc3c(-c4ccoc4)cnn23)CC1`: -22.8% (inactive); for `Cc1ccc2oc(-c3ccc(C)c(N)c3)nc2c1`: 53.6% (active); for `Cc1cccc2nc(CNC(=O)CCCn3nnnc3CN3CCC(C)CC3)cn12`: 3.48% (inactive). The same measure for `CN(c1ncnc2c1nc1n2CCCCC1)C1CCCCC1`: -48% (inactive); for `COc1ccc(Nc2nc(N3CCCC3)nc(N3CCCC3)n2)cc1`: 1.54% (inactive). The value for `COCCNC(=O)c1ccc2c(c1)ncn2-c1ccc(C)c(Cl)c1` was -17.5% (inactive); that for `CCN1C(=O)N/C(=C/c2ccccc2OCc2ccc(C(=O)O)cc2)C1=O` was -1.26% (inactive). Regarding `CCOc1ccc(C(=O)NCC(=O)OCC#N)cc1`, the inhibition is 0.54% (inactive).

In the case of `COc1ccc(NC(=O)C2C3C=CC4(O3)C2C(=O)N(CCC(C)C)C4C(=O)NC2CCCCC2)cc1` (stereo not given), the inhibition was 6.81% (inactive). Consider `CCOC(=O)CSC1=C(C#N)C(c2ccccc2)CC(=O)N1` (stereo not given), for which the inhibition was 53.9% (active).

On to `O=[N+]([O-])c1ccc(NC(=S)Nc2ccc(Br)cn2)cc1`, for which the inhibition is 2.08% (inactive). With `CCc1ccccc1NC(=O)c1ccc(F)c(S(=O)(=O)NC2CCCCCC2)c1`, the inhibition is -8.09% (inactive). Regarding `COc1ccc(C2C3=C(CC(C)(C)CC3=O)N(CCc3ccccc3)C3=C2C(=O)CC(C)(C)C3)cc1`, the inhibition was 4.3% (inactive). The same measure for `Cc1cccc(C(=O)Nc2ccc(C(=O)N/N=C/c3ccc(O)cc3)cc2)c1`: -12.2% (inactive); for `Cn1cc(-c2ccc3cnc(Nc4ccc(-n5cnc(N6CCOCC6)n5)cc4)nc3c2-c2cnn(C)c2)cn1`: 88.5% (active). As for `C=CCOC(=O)c1sc(N2C(=O)C(=O)/C(=C(/O)c3ccccc3)C2c2ccc(C)cc2)nc1C` (stereo not given), the inhibition was 7.19% (inactive). The value for `Cc1nc(C)n(-c2ccc(Nc3ncc4ccc(-c5cnn(C)c5)cc4n3)cc2)n1` was 84.9% (active).

In the case of `O=C(Cc1ccc([N+](=O)[O-])cc1)Nc1ccccc1Cl`, the inhibition was -21.8% (inactive). With `Cc1ccc(CCC(=O)Nc2ncc(Cc3cc(Cl)ccc3Cl)s2)o1`, the inhibition is 43.6% (active). The same measure for `O=C(Nc1ccc(Oc2ccccc2)cc1)c1ccc(F)c(S(=O)(=O)N2CCc3ccccc3C2)c1`: -0.62% (inactive). The same measure for `Cc1cc(C)c(S(=O)(=O)N2CCOCC2)c(C)c1[N+](=O)[O-]`: -0.25% (inactive); for `COc1ccccc1Nc1ncnc2c1cnn2-c1ccc(C)cc1`: -73% (inactive).

As to `COCCNC(=O)c1oc2ccc3c(c2c1C)C(=O)CC1(CCCC1)O3`, the inhibition was -23.1% (inactive).

For `COc1ccc(Cc2nnc(N/N=C/c3ccccc3O)[nH]c2=O)cc1OC`, the inhibition is 85.4% (active). The value for `O=C(O)c1cccc(-c2cnc3ccc(NCc4ccc(F)cc4)nn23)c1` was -7.03% (inactive). The same measure for `COc1ccc(Cc2nc3sc4c(c3c(=O)n2N)CCCC4)cc1OC`: 29.2% (inactive); for `Cc1ccc(S(=O)(=O)N2CCCC2C(=O)NCCO)cc1` (stereo not given): -1.16% (inactive).

`COc1ccc(NC(=O)CN(c2cc(C(F)(F)F)ccc2Cl)S(=O)(=O)c2ccccc2)cc1`: the inhibition was 56.2% (active). The same measure for `O=C(CN(c1cc(C(F)(F)F)ccc1Cl)S(=O)(=O)c1ccccc1)NCc1ccncc1`: 3.78% (inactive); for `CN(c1ccc(C(=O)Nc2cc(F)cc(F)c2)cc1[N+](=O)[O-])C1CCCCC1`: -5.53% (inactive). The same measure for `Cc1cc(Nc2nc3ccccc3n3nnnc23)n(-c2ccc([N+](=O)[O-])cc2)n1`: 29.3% (inactive).

Take `OCCNc1ncnc2nc(-c3ccccc3)[nH]c12`: the inhibition was 6.88% (inactive). The value for `CCOC(=O)C1=C(C)N=c2s/c(=C\c3ccc(-c4ccc([N+](=O)[O-])cc4OC)o3)c(=O)n2C1c1ccccc1` (stereo not given) was -12.5% (inactive); that for `Cc1ccc(CN2C(=O)CCC2CCNCc2cc3c(cc2Cl)OCO3)cc1F` (stereo not given) was -1.93% (inactive). The value for `COc1cccc(C2=CC(c3cccc(OC)c3)n3ncnc3N2)c1` (stereo not given) was 39.1% (active); that for `CCN(CC)CCOc1ccc(Nc2cc(Nc3ccccc3C(=O)NC)c(C(F)(F)F)cn2)c(OC)c1` was 83.4% (active). `COc1cc(NS(=O)(=O)c2ccc(N/C=C\C(=O)c3cccs3)cc2)nc(OC)n1`: the inhibition was -5.11% (inactive).

Take `CCOc1ccc(S(=O)(=O)NCCOc2ccc(F)cc2)c(OCC)c1`: the inhibition is 10.6% (inactive). The value for `CCOc1ccc(/C=N/NC(=O)c2cc(-c3cccs3)[nH]n2)cc1` was -4.12% (inactive). As for `CN(C)CCNc1nc2c(c(=O)n(C)c(=O)n2C)n1Cc1ccc(F)cc1`, the inhibition is 10.5% (inactive). On to `Nc1nonc1-c1nc2ccccc2n1CC(=O)Nc1cccc(F)c1`, for which the inhibition was 40.7% (active). The same measure for `O=C(COc1ccc(CO)cc1)Nc1ccc(Cl)c(Cl)c1`: -15.9% (inactive). As for `Cc1cc(C(=O)COC(=O)CCC(=O)c2cccs2)c(C)n1Cc1ccco1`, the inhibition is -6.67% (inactive). `COC(=O)c1cc(S(=O)(=O)Nc2ccc(C(C)=O)cc2)cn1C`: the inhibition was -5.94% (inactive).

On to `CN1C(C)(C)CC(N(C)S(C)(=O)=O)CC1(C)C`, for which the inhibition is -1.45% (inactive). The same measure for `CCN(CC)C(=O)c1cc2cc3ccc(OC)cc3nc2o1`: 58% (active); for `COC(=O)c1ccc(C)c(NC(=O)Nc2cccc(Cl)c2)c1`: 7.6% (inactive); for `Cc1ccc(/C=N/NC(=O)c2cccc(F)c2)c(O)c1`: -36.3% (inactive). The same measure for `O=C1C(=O)N(Cc2cccnc2)C(c2cccc(Br)c2)/C1=C(/O)c1ccccc1` (stereo not given): -12.1% (inactive).
